Source: PubChem (National Center for Advancing Translational Sciences (NCATS))
Pf growth 48h: P. falciparum growth inhibition at 48 hours (one generation); P. falciparum luciferase growth in erythrocytes, 48 h; AID 504832; Potency, µM (series often up to 28.7 µM), for inactives: top-dose activity change, negative = inhibition, usual class: inhibitors; hit rate 5.9% among 310,000; further: on the % scale 0 is the no-effect control and ±100 the full control effect
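First compound was added to culture medium, then infected red cells at 0.1% parasitemia and 2% hematocrit (final). After incubation at 37 C under 5% CO2, luciferase detection reagent was dispensed and light output recorded.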
SARS PLP yeast: blocks SARS-CoV papain-like protease in a yeast assay. S. cerevisiae expressing SARS-CoV PLpro, growth rescue. Potency, µM (highest dose often 32.9 µM), for the others: at the highest dose activity, positive = growth rescue, most hits filed as activators. hit rate 0.19% among 330,000. AID 485353; calls by dose curve; further: 0% is about no effect; nearly all actives have a fitted effect of over 55% in size
Sm TGR block: blocks Schistosoma mansoni thioredoxin glutathione reductase; Q962Y6; purified TGR, DTNB reduction, TNB absorbance 405 nm; Potency, µM (series often up to 114 µM), for the others: top-dose activity change, negative = inhibition, most hits filed as inhibitors; hit rate 3% among 360,000; further: on the % scale 0 is the no-effect control and ±100 the full control effect; nearly all actives have a fitted effect of over 60% in size
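First, TGR (20 nM dispensed) and NADPH were mixed with compound. Second, a 15 min room-temperature incubation followed. Third, further NADPH and then DTNB were added to start the reaction. Finally, TNB absorbance was monitored kinetically.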
AmpC detergent: blocks E. coli AmpC beta-lactamase in detergent assay | P00811 | AmpC hydrolysis of nitrocefin, absorbance 480 nm, 0.01% Triton | Potency, µM (series often up to 114 µM), for inactives: top-dose activity change, negative = inhibition, actives largely listed as inhibitors | hit rate 0.041% among 370,000;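 further: 0% = no-compound wells and -100% = no-enzyme wells; nearly all actives have a fitted effect of over 25% in size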
Target sequence (P00811 whole entry, looked up): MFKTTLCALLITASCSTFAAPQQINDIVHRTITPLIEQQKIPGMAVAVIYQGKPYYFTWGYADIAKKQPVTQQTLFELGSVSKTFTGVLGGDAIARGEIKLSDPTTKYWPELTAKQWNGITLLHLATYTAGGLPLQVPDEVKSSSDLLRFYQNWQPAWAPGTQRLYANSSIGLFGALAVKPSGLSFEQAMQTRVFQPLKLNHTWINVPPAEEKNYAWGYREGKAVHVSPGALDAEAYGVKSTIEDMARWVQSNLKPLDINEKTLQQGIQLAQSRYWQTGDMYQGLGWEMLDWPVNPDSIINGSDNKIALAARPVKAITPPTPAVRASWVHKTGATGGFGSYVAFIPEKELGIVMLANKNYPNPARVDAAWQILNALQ
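20 mM phosphate pH 7.0 + 0.01% (detergent screen) or 0.0001% Triton X-100; 5.3 nM AmpC reagent; cpd preinc 15 min RT; nitrocefin (800 uM stock) to start; A480 q20 s × 4 min; Activity was normalised to no-enzyme and no-compound control wells.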
AmpC no deterg: blocks E. coli AmpC beta-lactamase in detergent-free assay. hit rate 0.52% among 330,000. P00811. Potency, µM (doses to about 57.1 µM), without a hit: at the top dose activity change, negative = inhibition, actives largely listed as inhibitors. AmpC nitrocefin hydrolysis, absorbance 480 nm, 0.0001% Triton. AID 485341;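 further: plate controls were no compound for no effect and no enzyme for full effect; nearly all actives have a fitted effect of over 20% in size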
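20 mM phosphate pH 7.0 + 0.01% (detergent screen) or 0.0001% Triton X-100; 5.3 nM AmpC reagent; cpd preinc 15 min RT; nitrocefin (800 uM stock) to start; A480 q20 s × 4 min; Activity was normalised to no-enzyme and no-compound control wells.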
Pf growth 96h: P. falciparum growth inhibition at 96 hour, primary screen for plastid delayed-death inhibitors. P. falciparum luciferase reporter growth, 96 h. hit rate 6.9% among 320,000. Potency, µM (highest dose often 28.7 µM), for inactives: at the top dose activity change, negative = inhibition, usual class: inhibitors; further: on the % scale 0 is the no-effect control and ±100 the full control effect
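P. falciparum expressing integrated firefly luciferase, in erythrocytes at 2% hematocrit, 0.05% parasitemia, incubated with compounds 96 h at 37 C, 5% CO2. Growth inhibition read as loss of luminescence; two-generation exposure targets delayed-death apicoplast inhibitors.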
The depositor's hits bear a star. An excerpt weighted towards active compounds, which were near 12% of everything screened. Unless noted, the call rests on the fitted dose curve; in most records, active means well fitted curve in the direction sought with a large enough effect; inconclusive means small, poorly fitted or top-dose-only effect, or another doubt; inactive means no such curve, though single readings can be large; an effect the other way counts as inactive or inconclusive. Potency means the concentration at half of the fitted maximal effect.

What do the screens show for `O=C(N/N=C/c1cn(Cc2cccc(F)c2)c2ccccc12)c1cc(O)cc(O)c1`?
Pf growth 48h: -9.0%; SARS PLP yeast: 5.7%; Sm TGR block: -28.8%; AmpC detergent: inconclusive; AmpC no deterg: 12.6µM*; Pf growth 96h: inconclusive

Results for COc1ccc(Cl)cc1NC(=O)CN(C)C(=O)CCSc1ccc(C)cc1 ?
Pf growth 48h: 11.7µM*; SARS PLP yeast: -6.9%; Sm TGR block: -7.4%; AmpC detergent: -3.7%; AmpC no deterg: 44.5%; Pf growth 96h: 11.7µM*

Results for c1ccc(-c2cc(-c3nn4c(-c5ccco5)nnc4s3)c3ccccc3n2)cc1 ?
Pf growth 48h: 3.7µM*; SARS PLP yeast: -1.3%; Sm TGR block: 20µM*; AmpC detergent: inconclusive; AmpC no deterg: -47.3%

What do the screens show for `Cc1ccc(S(=O)(=O)Nc2ccccc2N2CCOCC2)cc1`?
Pf growth 48h: 86.9%; SARS PLP yeast: 2.0%; Sm TGR block: -3.7%; AmpC detergent: -7.2%; AmpC no deterg: 53.4%; Pf growth 96h: -1.4%

How did O=C(C1CCCCN1S(=O)(=O)c1ccccc1)N1CCN(C(c2ccccc2)c2ccccc2)CC1 (stereo not drawn) do in these assays?
Pf growth 48h: 1.85µM*; SARS PLP yeast: -2.2%; Sm TGR block: 17.5%; AmpC detergent: 5.7%; AmpC no deterg: 6.6%; Pf growth 96h: 1.85µM*

Results for CCOc1cc(/C=C2\N=C(SC(C)C(N)=O)N(c3ccc(OC(F)F)cc3)C2=O)ccc1O (stereo not drawn) ?
Pf growth 48h: 47.1%; SARS PLP yeast: 1.4%; Sm TGR block: inconclusive; AmpC detergent: 3.0%; AmpC no deterg: -18.3%; Pf growth 96h: 1.17µM*

What do the screens show for `COCCNC(=O)CSc1nc2cc(OC)c(OC)cc2c(=O)n1CCC1=CCCCC1`?
Pf growth 48h: 14.8%; SARS PLP yeast: 15.3%; Sm TGR block: 4.0%; AmpC detergent: 8.0%; AmpC no deterg: -20.9%; Pf growth 96h: 58.3%

What do the screens show for `CCC(=O)N1CCc2cc(Br)cc(S(=O)(=O)NCc3cccc(OC)c3)c21`?
Sm TGR block: -2.8%; AmpC detergent: 3.8%

How did Cn1c(=O)cc(OCC(=O)NCCCN2CCN(c3cccc(Cl)c3)CC2)c2ccccc21 do in these assays?
Pf growth 48h: inconclusive; SARS PLP yeast: -8.8%; Sm TGR block: 0.7%; AmpC detergent: -14.4%; AmpC no deterg: 223.2%; Pf growth 96h: 11.7µM*

What do the screens show for `Clc1ccc2nc(-c3ccncc3)cc(-c3ccccc3)c2c1`?
Pf growth 48h: 9.2%; SARS PLP yeast: -7.8%; Sm TGR block: -2.2%; AmpC detergent: -1.3%; AmpC no deterg: -6.4%; Pf growth 96h: inconclusive

How did CC(C)CCn1c(SCC(=O)Nc2ccccc2C(F)(F)F)nc2nccnc2c1=O do in these assays?
Pf growth 48h: inconclusive; SARS PLP yeast: 2.9%; Sm TGR block: 22.4µM*; AmpC detergent: -0.5%; AmpC no deterg: 60.5%; Pf growth 96h: inconclusive

How did O=C(c1nn2c(C(F)(F)F)cc(-c3ccco3)nc2c1Br)N1CCCc2ccccc21 do in these assays?
Pf growth 48h: inconclusive; SARS PLP yeast: -11.2%; Sm TGR block: 35.5µM*; AmpC detergent: inconclusive; AmpC no deterg: -3.8%; Pf growth 96h: 37.5%

Results for COC(=O)N/N=C/c1cc(C)n(-c2cccc3ccccc23)c1C ?
Pf growth 48h: 7.38µM*; SARS PLP yeast: -1.3%; Sm TGR block: -12.3%; AmpC detergent: -13.3%; AmpC no deterg: -6.9%; Pf growth 96h: 14.7µM*

How did O=C(N/N=C/c1ccc(O)c(Br)c1)c1cc2c(ccc3ccccc32)o1 do in these assays?
Pf growth 48h: inconclusive; SARS PLP yeast: -2.9%; Sm TGR block: -9.2%; AmpC detergent: -5.4%; AmpC no deterg: -55.9%; Pf growth 96h: inconclusive

How did Cc1cc2c(cc1S(=O)(=O)NCc1ccc(F)cc1)OCCN2C do in these assays?
Sm TGR block: 1.6%; AmpC detergent: 16.6%

Results for COc1ccc(-c2cnnc(N/N=C/c3ccc(-c4ccc([N+](=O)[O-])cc4)o3)n2)cc1 ?
Pf growth 48h: 2.94µM*; SARS PLP yeast: -0.3%; Sm TGR block: -12.9%; AmpC detergent: 1.1%; AmpC no deterg: -9.9%; Pf growth 96h: 8.2%

What do the screens show for `CCN(C(=O)CSc1nc(-c2ccccc2)no1)c1cccc(C)c1`?
Sm TGR block: -23.6%; AmpC detergent: 6.8%

Results for O=C1CCN(Cc2nnnn2CC2CCCO2)c2ccccc2N1 (stereo not drawn) ?
Pf growth 48h: 20.0%; SARS PLP yeast: 0.9%; Sm TGR block: -9.6%; AmpC detergent: inconclusive; AmpC no deterg: -15.3%; Pf growth 96h: 14.7µM*

How did COc1cc(OC)cc(C(=O)Nc2nc(-c3nnn(-c4ccc(F)c(Cl)c4)c3C)ns2)c1 do in these assays?
Sm TGR block: 1.0%; AmpC detergent: -3.5%

Results for Cc1cc(Cl)ccc1NC(=O)CSc1nnc(-c2ccncc2)n1Cc1ccco1 ?
Pf growth 48h: -20.3%; SARS PLP yeast: 1.8%; Sm TGR block: 44.7µM*; AmpC detergent: -1.6%; AmpC no deterg: 79.3%; Pf growth 96h: inconclusive

Results for CC(=O)c1cccc(NC(=O)C(CC(C)C)NC(=O)C2CCCCC2)c1 (stereo not drawn) ?
Pf growth 48h: 5.86µM*; SARS PLP yeast: -1.7%; Sm TGR block: -16.2%; AmpC detergent: 3.6%; AmpC no deterg: -0.5%; Pf growth 96h: -3.8%

How did Cc1ccc(C)c(N2CCN(C(=O)c3cc(C)nc4c3c(C)nn4-c3cccc(F)c3)CC2)c1 do in these assays?
Sm TGR block: 11.7%; AmpC detergent: 13.4%

What do the screens show for `CCN(CC)C(=O)c1ccc(NC(=O)COc2ccc(-c3nn(C)c(=O)c4ccccc34)cc2)cc1`?
Pf growth 48h: 13.1µM*; SARS PLP yeast: -1.8%; Sm TGR block: -6.0%; AmpC detergent: -3.3%; AmpC no deterg: 114.2%; Pf growth 96h: inconclusive

What do the screens show for `Cc1ccc(NC(=O)CN(C)C(=O)c2cccc(S(=O)(=O)NCc3cccs3)c2)cc1`?
Pf growth 48h: inconclusive; SARS PLP yeast: 2.7%; Sm TGR block: -2.7%; AmpC detergent: -6.9%; AmpC no deterg: 9.0%; Pf growth 96h: -10.9%

How did O=C(Cc1cccc(NC(=O)C2CCN(C(=O)c3ccccc3)CC2)c1)Nc1cccc(C(=O)N2CCCC2)c1 do in these assays?
Pf growth 48h: inconclusive; SARS PLP yeast: -3.6%; Sm TGR block: -11.0%; AmpC detergent: 0.2%; AmpC no deterg: 105.1%; Pf growth 96h: -3.9%

What do the screens show for `CCCCCn1c(=O)[nH]c2cc(C(=O)NCCN3C(C)CCCC3C)ccc2c1=O` (stereo not drawn)?
Pf growth 48h: inconclusive; SARS PLP yeast: 14.6%; Sm TGR block: 3.4%; AmpC detergent: 3.1%; AmpC no deterg: 1.9%; Pf growth 96h: inconclusive
